# A number with no mark means an inactive call. How the calls were made is not given here.
# Target: Pantothenate synthetase (Mycobacterium tuberculosis (strain ATCC 25618 / H37Rv)) (UniProt P9WIL5)
# Test: Coupled enzyme confirmation of inhibitors against recombinant Mtb PanC (AID 375);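 further: 0% = full reaction with vehicle and 100% = no enzyme background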
# Settings: coupled enzyme assay; at 10 µM, stronger effect = higher value
# Chain of Pantothenate synthetase (Mycobacterium tuberculosis (strain ATCC 25618 / H37Rv)) (P9WIL5 whole entry, looked up): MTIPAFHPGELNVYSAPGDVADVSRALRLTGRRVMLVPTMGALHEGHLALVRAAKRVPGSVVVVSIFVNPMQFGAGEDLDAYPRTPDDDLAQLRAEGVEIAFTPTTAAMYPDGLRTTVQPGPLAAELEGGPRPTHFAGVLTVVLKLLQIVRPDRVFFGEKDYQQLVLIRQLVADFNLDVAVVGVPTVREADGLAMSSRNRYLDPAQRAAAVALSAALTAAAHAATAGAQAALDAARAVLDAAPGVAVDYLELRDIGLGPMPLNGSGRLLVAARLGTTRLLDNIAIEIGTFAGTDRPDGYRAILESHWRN
row,SMILES,inhibition [%]
1,CN1C(=O)CCC1(O)c1ccccc1 (stereo not given),0
2,Cc1nn(-c2ccccc2)c2c1C(O)n1c(nc3ccccc31)S2 (stereo not given),2
3,CN(C)CCOc1ccccc1Cc1ccccc1,0
4,CCOC(=O)CSc1nc2ccccc2n2cnnc12,0
5,O=C1c2ccccc2CN1CCNS(=O)(=O)c1ccc(Cl)cc1,9
6,CCOC(=O)N(C)c1ccc(C(O)(C(F)(F)F)C(F)(F)F)cc1,0
7,CCC(=O)Nc1ccc(F)c(Cl)c1,6
8,COc1ccc(OC)c(NC(=O)CS(=O)(=O)c2ccccc2)c1,0
9,CC(C)C(=O)N1CCN(c2nc(-c3ccccc3)c3c(c2C#N)CCCC3)CC1,0
10,COc1ccc(Cl)c(N2CCN(CCCNC(=O)Nc3ccc(C)cc3)CC2)c1,0
11,CCn1c(C)cc(=S)c2ccccc21,9
12,Cc1cc(NC(=O)CSc2nc(C3CCCCC3)nc3ccccc23)no1,0
13,COCCn1c(SCC(=O)c2ccccc2)nc2c(c1=O)SC(C)C2 (stereo not given),0
14,COc1ccc(N=C2C(=O)Nc3ccccc32)cc1,0
15,O=C(NC1CCN(Cc2nnnn2CCc2ccccc2)CC1)c1ccccc1F,3
16,O=C(O)CCn1c(SCc2ccccc2)nc2ccccc21,0
17,CN(c1ccccc1)S(=O)(=O)c1ccc(C(=O)OCC(=O)N2CCOCC2)cc1,7
18,O=C(Nc1ccccc1C(F)(F)F)c1cc(S(=O)(=O)N2CCOCC2)ccc1F,0
19,COc1ccc(CN(CC(=O)NCC2CCCO2)C(=O)CCC(=O)Nc2cc(C)on2)cc1 (stereo not given),0
20,COc1cc(OC)c(-c2nn3c(C4CCCCC4)nnc3s2)cc1OC,0

row,SMILES,inhibition [%]
1,CCOC(=O)c1cc(-c2ccc(N)cc2)sc1N,0
2,CCSc1ccccc1C(=O)NCc1ccc(S(N)(=O)=O)cc1,0
3,CCOc1ccc(S(=O)(=O)n2c(C)nc3ccccc32)cc1,0
4,Cc1nnc(SCc2cccc(Oc3ccccc3)c2)n1N,0
5,CC1(C)CC(=O)CC(=Nc2ccc(C(=O)O)cc2)C1,8
6,Cc1cc(C)c2cc3c(ccn3C3OC[C@H](O)[C@H](O)[C@H]3O)cc2n1 (stereo not given in full),4
7,Cc1ccc2c(c1)C(O)(CC(=O)c1ccc3c(c1)OCO3)C(=O)N2 (stereo not given),0
8,COc1cc(C2c3c(oc4c(C)cc(C)cc4c3=O)C(=O)N2Cc2cccnc2)ccc1O (stereo not given),0
9,O=C1C2ON(c3ccc(Cl)cc3)C(c3ccco3)C2C(=O)N1c1ccccc1 (stereo not given),0
10,CCOC(=O)C1CCN(c2nc3ccccc3nc2C(C#N)C(=O)OCCOC)CC1 (stereo not given),0
11,CC(=O)NCCc1nc2ccccc2[nH]1,0
12,Cc1ccccc1OCCN1C(=O)NC2(CCc3ccccc32)C1=O (stereo not given),8
13,O=C(O)CC(NC(=O)c1ccccc1NC(=O)c1ccccc1)C(=O)O (stereo not given),0
14,CCOC(=O)c1nnn(CC(=O)Nc2cccc(OC)c2)c1C(=O)OCC,9
15,COc1ccccc1OCc1ccc(C(=O)OCC2CCCO2)o1 (stereo not given),0
16,CCCCc1nccn1CCn1ccnc1CCCC,0
17,COc1cc(Cl)c(C)cc1NC(=O)COC(=O)c1cnc(C)cn1,0
18,CC(C)(C)c1ccc(C(=O)N2CCC(C(=O)NCc3ccncc3)CC2)cc1,0
19,CCN(CCCNC(=O)C1CCN(S(=O)(=O)c2cccc3nonc23)CC1)Cc1ccccc1,6
20,Cc1ccc2c(c1C)NC(C(=O)O)C1CC=CC21 (stereo not given),0
